# Screening data (PubChem)
# PLC-beta3 inh – inhibitors of human phospholipase C beta3. inhibition, % at 12.2 µM. Q01970. hit rate 0.18% among 370,000. Purified PLC-beta3, fluorogenic substrate, fluorescence; in the data active = inhibition above about 11%;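 note: 0% = median of compound wells on plate and 100% = full blocker control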
# KLK7 zymogen act – proKLK7 (human) activation, primary screen. purified proKLK7, EDANS-DABCYL substrate fluorescence; 100% is mature enzyme control, 0% vehicle. activation, % at 7 µM. hit rate 0.9% among 370,000;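 active = activation above the mean of all tested compounds plus 3 SD, computed per campaign excluding outliers beyond control limits, cut at about 13% in these data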
# ADAM17 inh – inhibitors of human ADAM17 | recombinant ADAM17, EDANS/DABCYL FRET peptide cleavage | hit rate 0.83% among 370,000 | AID 720648 | P78536 | inhibition, % at 6.95 µM;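 active = inhibition above the mean of compounds lying between control limits plus 3 SD, set per campaign, cut at about 8.5% in these data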;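 note: 0% = DMSO-only wells as the low control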
# Target sequence (P78536 215-824 limits assumed): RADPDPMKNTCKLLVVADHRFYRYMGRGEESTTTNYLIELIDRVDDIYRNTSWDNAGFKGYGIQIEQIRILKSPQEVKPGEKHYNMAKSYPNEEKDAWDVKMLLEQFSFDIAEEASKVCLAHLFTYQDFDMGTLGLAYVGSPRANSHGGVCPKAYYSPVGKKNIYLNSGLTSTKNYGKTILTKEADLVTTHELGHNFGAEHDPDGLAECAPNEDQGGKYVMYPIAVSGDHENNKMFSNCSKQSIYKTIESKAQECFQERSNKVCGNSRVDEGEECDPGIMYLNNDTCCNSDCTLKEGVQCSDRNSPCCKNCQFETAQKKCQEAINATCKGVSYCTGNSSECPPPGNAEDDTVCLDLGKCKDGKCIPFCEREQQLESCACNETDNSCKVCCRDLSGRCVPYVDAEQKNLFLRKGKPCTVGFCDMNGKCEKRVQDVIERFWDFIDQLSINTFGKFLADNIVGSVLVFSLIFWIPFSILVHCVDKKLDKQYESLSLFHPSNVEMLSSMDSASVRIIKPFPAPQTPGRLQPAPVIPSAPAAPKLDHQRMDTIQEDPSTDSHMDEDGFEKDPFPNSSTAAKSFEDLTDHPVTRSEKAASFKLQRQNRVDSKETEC
# PLCg1 inh – inhibitors of human phospholipase C gamma1; P19174; purified PLC-gamma1, fluorogenic substrate, fluorescence; inhibition, % at 12.2 µM; hit rate 0.84% among 370,000; in the data active = inhibition above about 9.5%
# ADAM10 inh – inhibits human ADAM10; O14672; recombinant ADAM10, EDANS/DABCYL FRET peptide cleavage, 3 h; inhibition, % at 7 µM; hit rate 0.62% among 370,000; AID 720582;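 active = inhibition above a per-campaign cutoff equal to the mean of compounds falling between control-based bounds plus 3 SD, cut at about 20% in these data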;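 note: 0% = DMSO wells while the 100% control is not disclosed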
# ADAM10 confirm – confirmation of inhibitors of human ADAM10 | shares compounds with ADAM10 inh | ADAM10 QFRET peptide cleavage, EDANS fluorescence | inhibition, % at 6.95 µM | hit rate 1% among 2,100 | AID 743208;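 active = inhibition above about 20% chosen separately for each screening run, limit read from the data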;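 note: 0% = DMSO wells and 100% = marimastat wells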
# ADAM17 ctr – ADAM17 inhibition, counter-screen for ADAM10 exosite hits | ADAM17 QFRET peptide cleavage, EDANS fluorescence | shares compounds with ADAM10 inh | hit rate 0.5% among 2,100 | inhibition, % at 6.95 µM | AID 743214;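 active = mean triplicate inhibition above the solvent-only control wells' mean plus 3 SD, cut at about 12% in these data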;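 note: 0% = DMSO wells and 100% = marimastat wells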
# Active calls of the source: *; i = inactive; . = not tested or not shown. In the library only some 2.9% were active in any assay of this set; here they are far more common.
SMILES,PLC-beta3 inh,KLK7 zymogen act,ADAM17 inh,PLCg1 inh,ADAM10 inh,ADAM10 confirm,ADAM17 ctr
CCCC/C=C1/[C@@H](c2ccc(Cl)cc2)N(Cc2ccc3c(c2)OCO3)C2=N[C@@H](c3ccccc3)CC(=O)N21,2,0,-1,-3,2,.,.
CCOc1cc(/C=C/c2ccc3cccc([N+](=O)[O-])c3n2)ccc1O,4,0,7,6,22*,7,1
CCOc1nc(N2CCOCC2)nc(C)c1[N+](=O)[O-],5,0,1,4,20*,1,0
N#C/C(=N\Nc1cccc(Cl)c1)C(=O)c1ccccc1,0,-1,8,3,20*,-1,-1
CCOC(=O)COc1ccc2c(c1)c(C(C)=O)c(C)n2-c1ccc(OC)cc1,-13,0,7,1,21*,3,1
CC1CCCCC1NC(=O)C1CC(=O)N(Cc2ccccc2)C1 (stereo not given),-6,0,-6,3,54*,0,1
CC(C)C[C@@H](CN1CCCC1CN1C(=S)NC[C@@H]1Cc1ccc(O)cc1)N1C[C@H](Cc2ccc(O)cc2)N(CCc2ccccc2)C1=S (stereo not given in full),6,0,11*,3,33*,14,3
Nc1nnnn1/N=C/c1ccc(O)cc1,-6,-6,-17,-8,-51,.,.
CCOC(=O)c1c(-c2ccccc2)oc2ccc(OCC(=O)NNC(=O)CCC(=O)O)cc12,i,2,-283,-458,i,.,.
CCN(CC)S(=O)(=O)c1cccc(-c2n[nH]c(=S)n2/N=C/c2ccc(OC(F)F)cc2)c1,-5,-1,8,1,20*,6,3
O=C(Nc1ccc(Cl)cc1)Nc1ccccc1NS(=O)(=O)c1cccs1,6,0,8,9,23*,4,1
COc1ccc2c(c1)[C@@]1(OCCC=C[C@H]1C)C(=O)N2Cc1ccc(F)cc1,1,-1,-7,2,-17,.,.
CSCC[C@H](NC(=O)OC(C)(C)C)c1nnc(SCc2cccc(F)c2)o1,4,-1,1,3,20*,1,0
O=C(Nc1ccc(CSc2ccccc2)cc1)c1ccco1,-8,0,-2,1,-13,.,.
Cc1cccc2cc3c(NC(=O)C(C)C)nn(C)c3nc12,-174,0,-8,-136,-24,.,.
CCOC(=O)CC[C@@]1(C(=O)OCC)C[C@@H](CC(=O)N2CCN(C(=O)c3ccco3)CC2)C(=O)N2CCCC=C21,-1,1,3,3,4,.,.
O=S(=O)(NCc1ccc(Cl)c(Cl)c1)c1cc(Cl)ccc1N1CC[C@@H](O)C1,-5,-1,8,-1,21*,7,2
O=S1(=O)c2c(F)cccc2O[C@@H](COCc2ccccc2)CN1CCc1ccc(F)cc1,1,0,9,3,21*,5,1
C[C@H]1[C@@H](NC(=O)C(c2ccccc2)c2ccccc2)CC[C@@]23CCCN2C(=O)CCC[C@@H]13,2,.,0,-1,2,.,.
COC(=O)C1CN(Cc2ccc(OC)cc2)CCS(=O)(=O)N1Cc1cn(Cc2ccccc2)nn1 (stereo not given),2,1,-2,-3,-4,.,.
Cc1ccc(-n2c(COc3ccccc3)nnc2SCC(=O)Nc2ccc3c(c2)OCO3)cc1,0,0,8,3,20*,4,1
COc1ccc(CCn2c(=N)c(C(=O)NCc3ccco3)cc3c(=O)n4ccccc4nc32)cc1OC,-24,-2,-24,-15,-31,.,.
COc1cccc(S(=O)(=O)Nc2ccc(C(O)(C(F)(F)F)C(F)(F)F)cc2)c1,-2,-1,3,6,20*,-2,0
CCc1c(C#N)c(SCCC(=O)Nc2cccc(OC)c2)nc2c1C(=O)CC(C)(C)C2,2,-1,7,3,22*,8,1
O=c1c2ccccc2c(-c2ccc(O)cc2)nn1-c1cccc(C(F)(F)F)c1,-40,-3,12*,-27,21*,6,2
SMILES,PLC-beta3 inh,KLK7 zymogen act,ADAM17 inh,PLCg1 inh,ADAM10 inh,ADAM10 confirm,ADAM17 ctr
COc1cccc(NC(=S)NC(Cc2ccccc2)c2ccccc2)c1 (stereo not given),5,1,7,1,21*,6,2
CCNC(=O)c1cc2c(c(-c3cccc(-c4cccc(C(=O)N(C)C)c4)c3)n1)[C@H](CCO)N(S(=O)C(C)(C)C)C2 (stereo not given in full),-51,0,-2,-35,-11,.,.
CCOC(=O)[C@@]12CCCC3=C1N(CCC3)C(=O)[C@H]2CC(=O)NCCCOC,-2,1,-5,1,-7,.,.
Nc1nc(N2C(=O)C3CC=CCC3C2=O)nn1-c1ccccc1 (stereo not given),0,0,-1,3,4,.,.
CC1CCCN(S(=O)(=O)c2ccc(NC(=O)CN3C(=O)NC(C)(c4ccccc4)C3=O)cc2)C1 (stereo not given),-9,0,5,4,20*,4,1
CC(=O)N1CCc2cc(S(=O)(=O)NC3CCN(C(=O)OCc4ccccc4)CC3)ccc21,2,0,-1,0,1,.,.
CC(C)C[C@@H]1COc2cc(Br)ccc2S(=O)(=O)N1Cc1cn(Cc2ccco2)nn1,2,1,-2,1,0,.,.
CCN(c1ccc(OC)cc1)S(=O)(=O)N1CCCC(C(=O)NC(C)c2ccccc2)C1 (stereo not given),0,0,-2,2,70*,4,1
Nc1ccc(C(=O)Nc2ccc3nc(-c4ccncc4)[nH]c3c2)cc1,0,0,-4,-3,-9,.,.
O=C(c1cc(-c2ccccc2)n[nH]1)N1CCc2c([nH]c3ccccc23)C1c1ccccn1 (stereo not given),-1,1,5,-2,27*,6,3
Cc1nn(-c2ccccc2)c(C)c1/C=N/NC(=O)c1cc(-c2cccc3ccccc23)n[nH]1,3,-1,8,3,24*,6,2
CC(C)n1nccc1N(Cc1ccc(Cl)cc1)S(=O)(=O)c1ccccc1,0,1,6,8,28*,2,1
Cc1sc2ncnc(N3CCC(C(=O)NNC(=O)COc4ccccc4Cl)CC3)c2c1C,-8,0,0,5,26*,3,2
COc1ccccc1Nc1ccc(NC(=O)c2cccc([N+](=O)[O-])c2C)cc1,-6,0,8,1,35*,13,4
COC(=O)[C@H](CC(C)C)N(CCCc1cn(Cc2ccc(C)cc2)nn1)S(=O)(=O)c1ccc(F)cc1Br,1,0,6,1,16,.,.
O=C(NNC(=O)c1cc(-c2cccnc2)nc2ccccc12)Nc1ccc(Cl)cc1,-13,0,-5,-5,-1,.,.
COc1ccc(C2=NOC(C(=O)Nc3ccc4c(c3)OCO4)C2)cc1 (stereo not given),0,0,4,4,22*,3,1
COc1ccc(CSC2=C(C#N)C(=O)NC3(CCCCC3)S2)cc1,2,0,1,3,-6,.,.
CC(C)CCNC(=O)C1CCN(c2nc3ccccc3o2)CC1,1,0,-6,-2,-8,.,.
